# From PubChem BioAssay
# Several values for one entry are separate records, joined by “and”; a condition that tells them apart may be missing. Equal entries are not always repeated. Activity calls are given as the source filed them.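 The calls were made as follows, unless noted: active = compound raises insulin release from rat beta cells at 5 mM glucose, no numeric limit stated; inactive = the rest.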
# Assays:
# [1] = Wnt pathway potentiators raising nuclear beta-catenin – imaging, WNT3A-conditioned medium, mouse C2C12, NPC library, primary screen (AID 1117326; in the data active = nuclear beta-catenin stimulation mostly above about 4.2%, no sharp cut-off; inactive = mostly below about 10%); conditions: stronger effect = higher value
# [2] = stimulators of insulin release from INS-1E, primary screen, cell-based, 5 mM glucose, NPC library (AID 1117329); conditions: rat INS-1E insulin secretion, at 10 µM, stronger effect = higher value
# [3] = growth inhibition of GSK3B-pretreated HCT116 cells – cell-based, CellTiter-Glo, 0.2 to 20 µM (AID 1117336;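 active = compounds lowering colon cancer cell viability after pretreatment blocking the GSK3B kinase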); conditions: HCT116 viability after GSK3B inhibitor, at 20 µM, stronger effect = higher value
# [4] = inhibition of endothelial tube formation, primary screen, imaging, VEGF stimulated, CD31 staining, tube area, NPC library (AID 1117340;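 active = compound that reduces growth-factor-driven endothelial tube area in a mixed cell culture, no cutoff stated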); conditions: VEGF-stimulated ADSC/ECFC co-culture, at 10 µM, stronger effect = higher value
# [5] = GLP1 release stimulators, primary, NCI-H716, NPC library (AID 1117341;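 active = compound raises GLP1 secretion from the human gut endocrine cells, with no numeric limit stated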); conditions: NCI-H716 cells, at 10 µM, stronger effect = higher value
# [6] = HCT116 colon cancer cell growth inhibition, primary screen, CellTiter-Glo luminescence, NPC library (AID 1117342;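 active = compounds that lower survival of HCT116 colon cancer cells in the luminescence readout, no numeric limit stated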); conditions: at 20 µM (top of the series)
# [7] = reduced SW480 viability measured with CellTiter-Glo, NPC library, primary (AID 1117343;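 active = compounds that lower viability of the colon cancer cells in the luminescence readout, with no numeric limit stated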); conditions: CellTiter-Glo luminescence; at 20 µM (top of the series)
# [8] = NPC library primary testing for decreased DLD-1 cell viability via CellTiter-Glo (AID 1117346;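 active = compounds that lower survival of DLD-1 colon cancer cells in the luminescence readout, no cutoff given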); conditions: DLD-1 viability, CellTiter-Glo luminescence; at 20 µM (top of the series)
# [9] = biological target: 6-phosphogluconate dehydrogenase, decarboxylating (Homo sapiens) (UniProt P52209); test: inhibition of human phosphogluconate dehydrogenase – biochemical, recombinant enzyme, NADPH absorbance, primary screen (AID 1159550;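 active = at least 20% inhibition of 6-phosphogluconate dehydrogenase activity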); conditions: recombinant 6PGD, NADPH absorbance 341 nm; at 10 µM; stronger effect = higher value
# [10] = modulation of C. elegans fzo-1 (AID 1259413; call rule not given here;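 also: fzo-1 mutant C. elegans worms in liquid wells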); conditions: C. elegans fzo-1 modulator screen, mean read-out; stronger effect = higher value
# [11] = EMT-state selective cytotoxicity in co-culture – imaging, PC-3E GFP, TEM4-18 mCherry, primary screen (AID 1345086;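 active = compounds killing one labelled cell type while sparing the other, by normalised counts and ratio limits, not self-fluorescent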;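 also: cells exposed to compound for 72 h before imaging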;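 as to red/green cell ratio (normalised): normalised mesenchymal count divided by normalised epithelial count so high means epithelial killing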); conditions: PC-3E GFP / TEM4-18 mCherry co-culture, imaging cell counts, at 1 µM
# [12] = MELAS cybrid and Rieske KO viability enhancers – cell-based, MELAS cybrids, Rieske KO mouse fibroblasts, CellTiter-Glo, primary screen (AID 1508586;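 active = mean z-score across replicates of 1.96 or higher in either the MELAS or the Rieske mutant cell line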;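 also: z relative to plate mean and SD of compound and empty wells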); conditions: low glucose
# [13] = biological target: NAD(+) hydrolase SARM1 (Homo sapiens) (UniProt Q6SZW1); test: blocking NAD cleavage by SARM1 SAM-TIR – cell lysate, NAD-Glo luminescence (AID 1508614;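 active = compound whose remaining NAD level is above about 45 nM, limit read from the data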;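 also: higher remaining NAD means stronger inhibition of SARM1 NADase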); conditions: SAM-TIR HEK293T lysate NADase, at 1 µM, stronger effect = higher value
# [14] = biological target: Mitogen-activated protein kinase 7 (Homo sapiens) (UniProt Q13164); test: Gal4-ERK5 driven luciferase induction – cell-based, HTS, primary screen (AID 1508626;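 active = luciferase signal above three times the same-plate solvent-only control wells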;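 also: luciferase driven by Gal4-ERK5 fusion binding five Gal4 sites before minimal TATA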); conditions: HeLa Gal4-ERK5 transactivation, 18 h, at 5 µM, stronger effect = higher value
# [15] = growth inhibition, single agents and combos, ICB984, cell-based, cisplatin or BGB combos, synergistic combos for chromothripsis tumors (AID 1671451; call rule not given here;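 also: cells exposed for 96 hours before readout; 0% = vehicle DMSO and 100% = killing by high DMSO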); conditions: ICB984 medulloblastoma cells, drug combinations, stronger effect = higher value
# [16] = tested on: F380Y; test: BK channel mutant inhibitors and activators – cell-based, U2OS BacMam, thallium flux, beta subunits, selectivity assay, profiling panel (AID 1259406;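 active = thallium flux through the channel raised or lowered by more than 3 SD from vehicle-only wells, actives on both sides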;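 also: initial slope of Thallos dye fluorescence rise after thallium is added; log ratio against the mean of 0.3% DMSO vehicle wells on the same plate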); conditions: U2OS BacMam BK variants, at 30 µM
# [17] = tested on: F380Y/beta1; test: as above; conditions: U2OS BacMam BK variants, at 30 µM
# [18] = tested on: F380Y/beta2Delta; test: as above; conditions: U2OS BacMam BK variants, at 30 µM
# NAD(+) hydrolase SARM1 (Homo sapiens), sequence (Q6SZW1 whole entry, looked up, the tested form may be a part): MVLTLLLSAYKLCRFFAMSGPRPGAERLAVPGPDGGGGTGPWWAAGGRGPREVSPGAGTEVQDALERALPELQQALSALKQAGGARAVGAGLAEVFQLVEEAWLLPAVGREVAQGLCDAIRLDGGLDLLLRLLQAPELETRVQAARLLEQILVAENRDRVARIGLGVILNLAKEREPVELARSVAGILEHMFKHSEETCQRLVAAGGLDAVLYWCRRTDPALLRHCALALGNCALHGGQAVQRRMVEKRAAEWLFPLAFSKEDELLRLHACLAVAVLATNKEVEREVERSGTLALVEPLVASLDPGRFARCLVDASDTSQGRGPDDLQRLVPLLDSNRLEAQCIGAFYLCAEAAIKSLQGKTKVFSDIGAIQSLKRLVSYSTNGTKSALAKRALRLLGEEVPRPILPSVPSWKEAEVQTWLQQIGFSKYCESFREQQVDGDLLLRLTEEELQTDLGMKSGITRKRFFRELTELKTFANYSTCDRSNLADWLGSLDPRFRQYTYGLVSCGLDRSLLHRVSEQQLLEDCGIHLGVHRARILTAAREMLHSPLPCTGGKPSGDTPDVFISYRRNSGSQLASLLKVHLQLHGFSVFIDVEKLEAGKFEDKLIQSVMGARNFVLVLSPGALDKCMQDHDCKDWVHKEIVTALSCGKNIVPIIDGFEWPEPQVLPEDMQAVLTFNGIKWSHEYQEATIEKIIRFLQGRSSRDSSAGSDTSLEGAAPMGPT
# Mitogen-activated protein kinase 7 (Homo sapiens), sequence (Q13164 whole entry, looked up, the tested form may be a part): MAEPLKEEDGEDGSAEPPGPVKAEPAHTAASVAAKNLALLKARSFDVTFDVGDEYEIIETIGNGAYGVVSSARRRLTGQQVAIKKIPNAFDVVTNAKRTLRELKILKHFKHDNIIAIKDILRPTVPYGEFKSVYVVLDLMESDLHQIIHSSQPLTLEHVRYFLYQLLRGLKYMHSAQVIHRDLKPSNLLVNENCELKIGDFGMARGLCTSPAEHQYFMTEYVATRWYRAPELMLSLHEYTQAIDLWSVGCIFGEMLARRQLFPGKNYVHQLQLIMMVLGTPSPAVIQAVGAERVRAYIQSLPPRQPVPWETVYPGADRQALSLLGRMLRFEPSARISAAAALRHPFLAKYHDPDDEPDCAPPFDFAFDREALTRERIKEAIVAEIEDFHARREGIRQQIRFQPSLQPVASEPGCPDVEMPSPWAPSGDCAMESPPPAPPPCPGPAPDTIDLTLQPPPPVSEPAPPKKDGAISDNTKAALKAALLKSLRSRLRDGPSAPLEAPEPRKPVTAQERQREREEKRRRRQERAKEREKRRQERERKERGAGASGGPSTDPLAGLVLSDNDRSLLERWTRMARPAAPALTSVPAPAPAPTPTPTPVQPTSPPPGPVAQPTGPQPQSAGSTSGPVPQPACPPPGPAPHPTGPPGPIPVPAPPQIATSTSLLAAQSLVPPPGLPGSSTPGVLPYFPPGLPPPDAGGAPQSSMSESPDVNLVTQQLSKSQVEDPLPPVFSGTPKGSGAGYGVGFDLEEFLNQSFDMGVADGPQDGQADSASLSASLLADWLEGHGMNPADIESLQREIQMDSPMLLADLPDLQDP
# 6-phosphogluconate dehydrogenase, decarboxylating (Homo sapiens), sequence (P52209 whole entry, looked up): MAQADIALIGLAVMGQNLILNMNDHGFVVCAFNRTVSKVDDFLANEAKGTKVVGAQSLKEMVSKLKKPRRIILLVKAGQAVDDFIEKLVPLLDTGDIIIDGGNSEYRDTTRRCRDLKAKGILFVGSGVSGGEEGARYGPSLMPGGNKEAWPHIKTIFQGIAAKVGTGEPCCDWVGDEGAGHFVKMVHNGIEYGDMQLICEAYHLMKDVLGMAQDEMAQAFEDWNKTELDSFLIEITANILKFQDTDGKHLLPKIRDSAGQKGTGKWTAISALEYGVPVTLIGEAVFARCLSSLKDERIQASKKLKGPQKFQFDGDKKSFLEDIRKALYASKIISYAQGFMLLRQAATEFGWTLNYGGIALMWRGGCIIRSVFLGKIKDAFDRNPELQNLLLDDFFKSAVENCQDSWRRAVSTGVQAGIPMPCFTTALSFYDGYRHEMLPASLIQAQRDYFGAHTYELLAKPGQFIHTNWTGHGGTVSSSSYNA
compound,measurement,setting,value
COc1cc(O)cc(O)c1,nuclear beta-catenin stimulation,[1]; at 10 µM,1.6% (inactive)
same,nuclear beta-catenin stimulation,"[1]; stimulation, at 2 µM",-0.2%
same,insulin secretion stimulation,[2],4.5% (inactive)
same,viability decrease,[3],-4.6% (inactive)
same,tube area decrease,[4],10.6% (inactive)
same,GLP1 secretion stimulation,[5],-9.8% (inactive)
same,inhibition of viability,[6],7.93% (inactive)
same,viability decrease (inhibition),[7],4% (inactive)
same,viability decrease (inhibition),[8],-9.1% (inactive)
CCOC(=O)c1ccc(NC(=O)CN2CCCCC2)cc1,nuclear beta-catenin stimulation,[1]; at 10 µM,0.5% (inactive)
same,nuclear beta-catenin stimulation,"[1]; stimulation, at 2 µM",-1.8%
same,insulin secretion stimulation,[2],3.5% (inactive)
same,viability decrease,[3],18.5% (inactive)
same,tube area decrease,[4],0.1% (inactive)
same,GLP1 secretion stimulation,[5],0.9% (inactive)
same,inhibition of viability,[6],50.7% (active)
same,viability decrease (inhibition),[7],24.7% (inactive)
same,viability decrease (inhibition),[8],5.8% (inactive)
O=C1CC(c2ccc(Cl)cc2)CC(=O)N1,nuclear beta-catenin stimulation,[1]; at 10 µM,-1.1% (inactive)
same,nuclear beta-catenin stimulation,"[1]; stimulation, at 2 µM",-2.3%
same,insulin secretion stimulation,[2],1.8% (inactive)
same,viability decrease,[3],2.1% (inactive)
same,tube area decrease,[4],-4.2% (active)
same,GLP1 secretion stimulation,[5],3.8% (inactive)
same,inhibition of viability,[6],20.4% (inactive)
same,viability decrease (inhibition),[7],-4.9% (inactive)
same,viability decrease (inhibition),[8],6.7% (inactive)
CCNC(=O)NCCCOc1cccc(CN2CCCCC2)c1,nuclear beta-catenin stimulation,[1]; at 10 µM,-0.4% (inactive)
same,nuclear beta-catenin stimulation,"[1]; stimulation, at 2 µM",-1.5%
same,insulin secretion stimulation,[2],4.7% (inactive)
same,viability decrease,[3],1.2% (inactive)
same,tube area decrease,[4],0.6% (inactive)
same,GLP1 secretion stimulation,[5],-0.5% (inactive)
same,inhibition of viability,[6],5% (inactive)
same,viability decrease (inhibition),[7],-19.1% (inactive)
same,viability decrease (inhibition),[8],-12.6% (inactive)
Nc1nc2c(ncn2COCCO)c(=O)[nH]1,nuclear beta-catenin stimulation,[1]; at 10 µM,3% (inactive)
same,nuclear beta-catenin stimulation,"[1]; stimulation, at 2 µM",-1%
same,insulin secretion stimulation,[2],0.5% (inactive)
same,viability decrease,[3],-0.3% (inactive)
same,tube area decrease,[4],8.6% (inactive)
same,GLP1 secretion stimulation,[5],-0.5% (inactive)
same,inhibition of viability,[6],-3.47% (inactive)
same,viability decrease (inhibition),[7],23.2% (inactive)
same,viability decrease (inhibition),[8],-16.2% (inactive)
same,inhibition,[9],18.2% (inactive)
same,mean signal,[10],281 (inactive)
same,red/green cell ratio (normalised),"[11]; actives lie on both sides, counts scaled to control wells, 1 = unselective",1.25 (inactive)
same,normalised cell number,[11]; measured here: epithelial PC-3E GFP cell survival,1.01
same,normalised cell number,[11]; measured here: mesenchymal TEM4-18 mCherry cell survival,1.26
same,z-score,"[12]; MELAS cybrid survival, CellTiter-Glo 48 h, stronger effect = higher value",-0.252 (inactive) and -0.378 (inactive) and 0.479
same,z-score,"[12]; Rieske KO mouse fibroblast survival, CellTiter-Glo 72 h",0.554 and 0.269 and 2.37
same,remaining NAD,[13],10 nM (inactive)
same,luciferase signal,[14],40 AU (inactive)
same,inhibition,"[15]; BGB IC20 combo, at 0.005 µM",14.3% and 0.139%
same,inhibition,"[15]; BGB IC40 combo, at 0.005 µM",-30.6% and -19%
same,inhibition,"[15]; BGB IC40 combo, at 0.05 µM",-33.3% and -34.4%
same,inhibition,[15]; at 0.5 µM,-25.4% (inactive) and -25.1% (inactive)
same,inhibition,"[15]; cisplatin combo, at 0.05 µM",-37% and -39.3%
same,inhibition,"[15]; cisplatin combo, at 0.5 µM",-27.7% and -16.9%
same,inhibition,"[15]; cisplatin combo, at 5 µM",-26.2% and -27.5%
same,inhibition,"[15]; measured here: 5 uM single agent, at 5 µM",-25.9% and 2.01%
same,log fold change Tl+ flux,[16],0.00551 (inactive)
same,log fold change Tl+ flux,[17],-0.0568 (inactive)
same,log fold change Tl+ flux,[18],0.0127 (inactive)
